# Test results: PubChem BioAssay
# Several values for one entry are separate records, joined by “and”; a condition that tells them apart may be missing. Equal entries are not always repeated. Activity calls are given as the source filed them. Cut-off read from the data, not from the text of the source, unless noted: active = inhibition above about 80%; inactive = the rest.
# Legend:
# [1] = LFS_MB_P medulloblastoma growth inhibition, cell-based, chromothripsis tumors, cisplatin or BGB combos (AID 1671449); conditions: LFS_MB_P medulloblastoma cells;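 note: cells exposed for 96 hours; 0% = vehicle DMSO and 100% = killing by high DMSO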
# [2] = HDN33 neuroblastoma growth inhibition, cell-based, chromothripsis tumors, cisplatin or BGB combos (AID 1671450); conditions: HDN33 neuroblastoma cells, stronger effect = higher value;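 note: cells exposed to compound for four days; 0% = vehicle DMSO and 100% = cell killing by high DMSO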
# [3] = ICB984 medulloblastoma cell growth inhibition, synergistic combos for chromothripsis tumors, cisplatin or BGB combos (AID 1671451; call rule not given here;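 note: cells exposed for 96 hours before readout; 0% = vehicle DMSO and 100% = killing by high DMSO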); conditions: ICB984 medulloblastoma cells, drug combinations, stronger effect = higher value
# [4] = LFS_MB_1R medulloblastoma cell growth inhibition, synergistic combos for chromothripsis tumors, cisplatin or BGB combos (AID 1671452); conditions: LFS_MB_1R medulloblastoma cells, stronger effect = higher value;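 note: cells exposed for 96 hours before readout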
# [5] = HTB85 osteosarcoma cell growth inhibition, synergistic combos for chromothripsis tumors, BGB or cisplatin IC20 combos (AID 1671453); conditions: HTB85 osteosarcoma cells, drug combinations, stronger effect = higher value;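 note: cells exposed for 96 hours before readout; 0% = vehicle DMSO and 100% = high DMSO killing control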
# [6] = CRL2098 osteosarcoma cell growth inhibition, synergistic combos for chromothripsis tumors, BGB or cisplatin IC20 combos (AID 1671454); conditions: CRL2098 osteosarcoma cells, drug combinations, stronger effect = higher value;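 note: cells exposed for 96 h before readout; 0% = vehicle DMSO and 100% = killing by high DMSO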
# [7] = HD-MB03 medulloblastoma cell growth inhibition, synergistic combos for chromothripsis tumors, BGB or cisplatin IC20 combos (AID 1671455; in the data active = inhibition above about 83%;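 note: 0% = vehicle DMSO and 100% = high DMSO as cytotoxic control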); conditions: HD-MB03 medulloblastoma cells, stronger effect = higher value
# [8] = UWB1.289 ovarian carcinoma cell growth inhibition, synergistic combos for chromothripsis tumors, BGB or cisplatin combos (AID 1671456); conditions: UWB1.289 ovarian carcinoma cells, stronger effect = higher value;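 note: cells exposed to compound for four days; 0% = vehicle DMSO and 100% = killing by high DMSO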
# [9] = LFS_MB_2R medulloblastoma cell growth inhibition, synergistic combos for chromothripsis tumors, cisplatin combos (AID 1671457); conditions: LFS_MB_2R medulloblastoma cells, stronger effect = higher value;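 note: cells exposed to compound for four days before readout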
# [10] = MDA-MB-436 breast carcinoma cell growth inhibition, synergistic combos for chromothripsis tumors, BGB or cisplatin combos (AID 1671458; call rule not given here;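 note: cells exposed for 96 hours; 0% = vehicle DMSO and 100% = killing by high DMSO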); conditions: MDA-MB-436 breast carcinoma growth inhibition, drug combinations, stronger effect = higher value
# [11] = UWB1.289_BRCA1 ovarian cancer growth, cell-based, BGB or cisplatin combinations (AID 1671459); conditions: UWB1.289 BRCA1 ovarian carcinoma, drug combinations, stronger effect = higher value
# [12] = human astrocyte viability loss, single and combined drugs, cytotoxicity control for chromothriptic childhood tumor combination screen, cell-based, BGB or cisplatin IC20 combos (AID 1671460); conditions: Human astrocytes, drug combinations, stronger effect = higher value;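 note: cells exposed to compounds for 96 hours before viability readout; 0% = vehicle and 100% = killing control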
# [13] = growth inhibition of BT084 medulloblastoma cells, cell-based, ICGC_MB145, cisplatin and BGB IC40 combos (AID 1671461); conditions: drug combinations, stronger effect = higher value;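 note: cells exposed to drugs for 96 hours; 0% = vehicle DMSO and 100% = high DMSO full killing control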
# [14] = growth inhibition of RCMB18 medulloblastoma cells, cell-based, cisplatin and BGB IC40 combos (AID 1671462); conditions: stronger effect = higher value;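 note: cells exposed to compound for four days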
# [15] = growth inhibition of CRL1545 osteosarcoma cells, cell-based, cisplatin and BGB IC20 combos (AID 1671464); conditions: stronger effect = higher value;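 note: cells exposed to compound for 96 hours before readout; 0% = vehicle DMSO and 100% = high DMSO killing control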
# [16] = at 0.5 µM, stronger effect = higher value
# [17] = measured here: combination with BGB IC20, at 0.005 µM
# [18] = measured here: combination with BGB IC40, at 0.005 µM
# [19] = measured here: combination with BGB IC40, at 0.05 µM
# [20] = measured here: combination with cisplatin, at 0.5 µM, stronger effect = higher value
# [21] = measured here: combination with cisplatin, at 5 µM, stronger effect = higher value
# [22] = measured here: with BGB IC20 combination, at 0.5 µM
# [23] = measured here: with cisplatin IC20 combination, at 0.5 µM
# [24] = measured here: 5 uM single agent, at 5 µM
# [25] = measured here: combination with cisplatin, at 0.5 µM
# [26] = measured here: combination with cisplatin, at 5 µM
# [27] = measured here: with BGB IC20, at 0.5 µM
# [28] = measured here: with BGB IC20, at 5 µM
# [29] = measured here: with cisplatin IC20, at 0.5 µM
# [30] = measured here: with cisplatin IC20, at 5 µM
# [31] = measured here: combination with BGB at IC20, at 0.5 µM
# [32] = measured here: combination with cisplatin at IC20, at 0.5 µM
# [33] = measured here: combo with BGB at IC20, at 0.5 µM
# [34] = measured here: combo with cisplatin at IC20, at 0.5 µM
# [35] = measured here: inhibition with BGB combination, at 0.05 µM
# [36] = measured here: inhibition with cisplatin combination, at 0.05 µM
# [37] = measured here: BGB combination, at 0.5 µM
# [38] = measured here: BGB combination, at 5 µM
# [39] = measured here: cisplatin combination, at 0.5 µM
# [40] = measured here: cisplatin combination, at 5 µM
# [41] = BGB combination, concentration series, at 5 µM
# [42] = cisplatin combination, concentration series, at 5 µM
# [43] = measured here: combo with BGB IC20, at 0.5 µM
# [44] = measured here: combo with cisplatin IC20, at 0.5 µM
# [45] = cisplatin combination, at 0.5 µM
# [46] = measured here: BGB IC40 combination 0.05 uM, at 0.05 µM
smiles,measurement,setting,value
CN(C)CCNC(=O)c1cccn2c(=O)c3cc4ccccc4cc3nc12,inhibition,[1]; [16],-18% (inactive) and -22.8% (inactive)
same,inhibition,[1]; [17],-22.4% and -7.9%
same,inhibition,[1]; [18],-33.3% and -28%
same,inhibition,[1]; [19],-30.9% and 0.948%
same,inhibition,[1]; [20],-27.4% and -25.4%
same,inhibition,[1]; [21],25.9% and 73.9%
same,inhibition,"[2]; BGB combo, at 5 µM",58.1% and 71.8%
same,inhibition,[2]; at 0.5 µM,4.02% (inactive) and 16.5% (inactive)
same,inhibition,"[2]; cisplatin combo, at 5 µM",63.6% and 83.1%
same,inhibition,[2]; [22],-3.52% and 15.5%
same,inhibition,[2]; [23],5.98% and 5.66%
same,inhibition,"[2]; single agent, at 5 µM",67.9% and 86.2%
same,inhibition,"[3]; BGB IC20 combo, at 0.005 µM",-2.65% and -7.73%
same,inhibition,"[3]; BGB IC40 combo, at 0.005 µM",-19% and -46.8%
same,inhibition,"[3]; BGB IC40 combo, at 0.05 µM",29.2% and 25.5%
same,inhibition,[3]; at 0.5 µM,-22.7% (inactive) and -19.3% (inactive)
same,inhibition,"[3]; cisplatin combo, at 0.05 µM",25.8% and 22.5%
same,inhibition,"[3]; cisplatin combo, at 0.5 µM",-35.6% and -11.2%
same,inhibition,"[3]; cisplatin combo, at 5 µM",-26.2% and -47.1%
same,inhibition,[3]; [24],-15.3% and -26.1%
same,inhibition,[4]; at 0.5 µM,-22.6% (inactive) and -0.28% (inactive)
same,inhibition,[4]; [19],-22.9% and -35.5%
same,inhibition,[4]; [25],-29.9% and 26.6%
same,inhibition,[4]; [26],66.5% and 90.2%
same,inhibition,[5]; at 0.5 µM,-6.94% (inactive) and -9.64% (inactive)
same,inhibition,[5]; [27],10% and -19.8%
same,inhibition,[5]; [28],24.9% and 50.6%
same,inhibition,[5]; [29],-22.5% and -20.8%
same,inhibition,[5]; [30],24% and 36.1%
same,inhibition,"[5]; single agent, at 5 µM",45.2% and 66.6%
same,inhibition,[6]; at 0.5 µM,2.28% (inactive) and -30.7% (inactive)
same,inhibition,[6]; [31],-26.7% and 2.29%
same,inhibition,[6]; [32],7.69% and -23.9%
same,inhibition,[7]; at 0.5 µM,0.57% (inactive) and 18.1% (inactive)
same,inhibition,[7]; [33],5% and 20.5%
same,inhibition,[7]; [34],-3.84% and 18.8%
same,inhibition,[8]; at 0.5 µM,10.9% (inactive) and 15.8% (inactive)
same,inhibition,[8]; [35],-15.6% and -22%
same,inhibition,[8]; [36],-3.25% and -14.4%
same,inhibition,[9]; at 0.5 µM,-28.9% (inactive) and -23.7% (inactive)
same,inhibition,[9]; [25],-34.7% and -23.8%
same,inhibition,[9]; [26],-8.3% and 23.4%
same,inhibition,[10]; at 0.5 µM,-19.8% (inactive) and -0.82% (inactive)
same,inhibition,[10]; [37],-29.6% and -21.4%
same,inhibition,[10]; [38],5.41% and 28.4%
same,inhibition,[10]; [39],-39.6% and -3.6%
same,inhibition,[10]; [40],-6.72% and 54.3%
same,inhibition,[11]; [41],35.7% and 58.1%
same,inhibition,[11]; at 0.5 µM,9.64% (inactive) and 20.1% (inactive)
same,inhibition,[11]; [42],60% and 77.2%
same,inhibition,[12]; at 0.5 µM,16.8% (inactive) and 32.4% (inactive)
same,inhibition,[12]; [43],18.7% and 31.3%
same,inhibition,[12]; [44],0.257% and 17.6%
same,inhibition,[13]; at 0.5 µM,-10% (inactive) and -13.6% (inactive)
same,inhibition,[13]; [45],-8.31% and -7.28%
same,inhibition,"[13]; cisplatin combination, at 5 µM",-110% and 45.2%
same,inhibition,[13]; [46],-36.7% and -32.1%
same,inhibition,"[13]; single agent, at 5 µM",-53.7% and -33.8%
same,inhibition,[14]; at 0.5 µM,-4.43% (inactive) and -8.03% (inactive)
same,inhibition,"[14]; cisplatin combo, at 5 µM",24.5% and 56.4%
same,inhibition,"[14]; measured here: BGB IC40 combination, at 0.05 µM",-9.99% and -6.24%
same,inhibition,[14]; [25],-30.6% and 30.2%
same,inhibition,"[14]; single agent, at 5 µM",-2.75% and -32%
same,inhibition,[15]; at 0.5 µM,6.65% (inactive) and -6.99% (inactive)
same,inhibition,[15]; [22],19.7% and -21.2%
same,inhibition,[15]; [23],-1.47% and 0.101%
same,inhibition,"[15]; single agent, at 0.05 µM",-9.51% and -11.2%
same,inhibition,"[15]; single agent, at 5 µM",37.2% and 93.5%
NC(=O)c1cccc2[nH]c(-c3ccc(C4CCCN4)cc3F)nc12 (stereo not drawn),inhibition,[1]; [16],19.3% (inactive)
same,inhibition,[1]; [17],7.36%
same,inhibition,[1]; [18],-24.3%
same,inhibition,[1]; [19],1.68%
same,inhibition,[1]; [20],52.8%
same,inhibition,[1]; [21],58.1%
same,inhibition,"[2]; BGB combo, at 5 µM",54.3%
same,inhibition,[2]; at 0.5 µM,15.5% (inactive)
same,inhibition,"[2]; cisplatin combo, at 5 µM",60.1%
same,inhibition,[2]; [22],22.6%
same,inhibition,[2]; [23],10.8%
same,inhibition,"[2]; single agent, at 5 µM",54.9%
same,inhibition,"[3]; BGB IC20 combo, at 0.005 µM",3.69%
same,inhibition,"[3]; BGB IC40 combo, at 0.005 µM",-38.8%
same,inhibition,"[3]; BGB IC40 combo, at 0.05 µM",41.6%
same,inhibition,[3]; at 0.5 µM,-20.7% (inactive)
same,inhibition,"[3]; cisplatin combo, at 0.05 µM",39.3%
same,inhibition,"[3]; cisplatin combo, at 0.5 µM",-35.8%
same,inhibition,"[3]; cisplatin combo, at 5 µM",-28.7%
same,inhibition,[3]; [24],-6.58%
same,inhibition,[4]; at 0.5 µM,-15.8% (inactive)
same,inhibition,[4]; [19],-15.1%
same,inhibition,[4]; [25],-24.3%
same,inhibition,[4]; [26],48.8%
same,inhibition,[5]; at 0.5 µM,6.65% (inactive)
same,inhibition,[5]; [27],0.81%
same,inhibition,[5]; [28],37.8%
same,inhibition,[5]; [29],2.33%
same,inhibition,[5]; [30],51.1%
same,inhibition,"[5]; single agent, at 5 µM",52.6%
same,inhibition,[6]; at 0.5 µM,-18.9% (inactive)
same,inhibition,[6]; [31],-1.16%
same,inhibition,[6]; [32],-8.89%
same,inhibition,[7]; at 0.5 µM,7.06% (inactive)
same,inhibition,[7]; [33],1.45%
same,inhibition,[7]; [34],11.4%
same,inhibition,[8]; at 0.5 µM,9.31% (inactive)
same,inhibition,[8]; [35],-4.89%
same,inhibition,[8]; [36],-21.6%
same,inhibition,[9]; at 0.5 µM,-11.1% (inactive)
same,inhibition,[9]; [25],-12.4%
same,inhibition,[9]; [26],48.1%
same,inhibition,[10]; at 0.5 µM,12.2% (inactive)
same,inhibition,[10]; [37],-1.6%
same,inhibition,[10]; [38],34.2%
same,inhibition,[10]; [39],12.5%
same,inhibition,[10]; [40],56.6%
same,inhibition,[11]; [41],55.7%
same,inhibition,[11]; at 0.5 µM,12.5% (inactive)
same,inhibition,[11]; [42],69.9%
same,inhibition,[12]; at 0.5 µM,18.3% (inactive)
same,inhibition,[12]; [43],32.5%
same,inhibition,[12]; [44],12%
same,inhibition,[13]; at 0.5 µM,-17.4% (inactive)
same,inhibition,[13]; [45],-7.13%
same,inhibition,"[13]; cisplatin combination, at 5 µM",41.8%
same,inhibition,[13]; [46],14.7%
same,inhibition,"[13]; single agent, at 5 µM",45%
same,inhibition,[14]; at 0.5 µM,-17.5% (inactive)
same,inhibition,"[14]; cisplatin combo, at 5 µM",55.7%
